Values without a mark were called inactive. No rule for the calls is given here.

What is called inhibition is the share of the control response that was lost under treatment.

Chain of Pantothenate synthetase (Mycobacterium tuberculosis (strain ATCC 25618 / H37Rv)) (P9WIL5 whole entry, looked up): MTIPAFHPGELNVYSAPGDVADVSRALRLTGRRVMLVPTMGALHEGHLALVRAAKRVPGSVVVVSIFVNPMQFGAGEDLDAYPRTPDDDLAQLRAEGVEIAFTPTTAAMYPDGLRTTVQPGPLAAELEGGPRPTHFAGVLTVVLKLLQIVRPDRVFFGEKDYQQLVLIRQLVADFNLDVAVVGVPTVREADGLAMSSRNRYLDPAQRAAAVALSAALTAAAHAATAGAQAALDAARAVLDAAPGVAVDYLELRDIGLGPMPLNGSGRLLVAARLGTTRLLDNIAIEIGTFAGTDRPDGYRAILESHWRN

This experiment has as its target Pantothenate synthetase (Mycobacterium tuberculosis (strain ATCC 25618 / H37Rv)) (UniProt P9WIL5). In words: Recombinant Mtb pantothenate synthetase (PanC) inhibitors, coupled enzyme, confirmatory (AID 375).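 Also: 0% = full reaction with vehicle and 100% = no enzyme background.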 Particulars: coupled enzyme assay; at 10 µM, stronger effect = higher value.
`CCc1ccccc1N1C(=O)C2CC(C)=C(C)CC2C1=O` (configuration not stated): the inhibition was 0%.

For the molecule `CCC(=O)Nc1cccc(Br)c1`, the inhibition was 2%. The result for `O=c1c2ccccc2nnn1CSc1nc2cc(Cl)ccc2c(=O)n1Cc1ccco1` reads 7%; that for `O=S(=O)(c1ccccc1)N1CCN(S(=O)(=O)c2ccccc2)C1`, 0%. Consider `O=C(Nc1ccon1)c1cccc(S(=O)(=O)N2CCCC2)c1`, for which the inhibition is 2%.

As for `CCOC(=O)C1(C(=O)OCC)C(c2ccccc2)CC(O)N1C(C)=O` (configuration not stated), the inhibition was 0%. The result for `Cc1nc2c(-c3ccccc3)c(C)[nH]n2c(=O)c1Cl` reads 0%; that for `CCOC(=O)c1c(C)oc2c1c(C=NCc1ccccn1)c(O)c1ccccc12`, 3%; that for `COc1cc(C(=O)OCc2cc3ccccc3[nH]c2=O)cc(OC)c1OC`, 4%. Consider `COc1cc2nc(N3CCN(C(=O)C4COc5ccccc5O4)CC3)nc(N)c2cc1OC` (configuration not stated), for which the inhibition was 3%. The result for `CC(C)(C)NC(=O)CN(C(=O)C1CSC(=O)C1)c1ccc2c(c1)OCCO2` (configuration not stated) reads 0%; that for `CCOC(=O)N1CCN(S(=O)(=O)c2cc(Cl)c(OC)cc2Cl)CC1`, 0%; that for `CC(C)c1ccc(CNc2ccc(N3CCOCC3)cc2)cc1`, 2%. With `COCCOC(=O)c1[nH]c2c(c1C)C(=O)CC(c1ccco1)C2` (configuration not stated), the inhibition is 3%. The result for `COc1ccccc1C(=O)N1CCN(C(=O)c2ccncc2)CC1` reads 0%.

As for `COc1ccc(NC(=O)N(C2CCCCC2)C2CCN(C(C)C)CC2)c(OC)c1`, the inhibition was 0%. The result for `Cc1ccc(C)c(N2CCN(C(=O)c3ccc(CS(=O)(=O)c4ccccc4C)o3)CC2)c1` reads 8%.

The values above are taken from PubChem BioAssay.
